# Experimental data: PubChem BioAssay (NCI)
# “And” between values parts separate entries of the source, which are not always exact repeats. Equal entries are not always repeated. The panel holds about 83,000 compounds, 20% with a hit somewhere; the sample as a whole holds those more often.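 The endpoint reported here, percent growth, reads 100 for growth as untreated, 0 for no net growth and -100 for all cells dead.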 A number with no mark means an inactive call. The source made the active and inactive calls. Rule for the calls: active = growth percent below 10; inactive = the rest.
# System: MDA-MB-468 breast
# Experiment: NCI-60 one-dose screen, 48 h (100 = growth as untreated, 0 = no growth, -100 = all killed)
# Conditions: 10 µM unless noted
row,Compound,growth
1,O=C(COc1ccc(/C=C2\Cc3ccc(Cl)cc3C2=O)cc1)Nc1nccs1,98.8%
2,CS(=O)(=O)OCC(COS(C)(=O)=O)C(c1ccccc1)c1ccccc1,102%
3,O=C1/C(=C/c2ccc(C(F)(F)F)cc2)COc2ccc(O)c(O)c21,-36.8% (active)
4,Cc1nc2sc(C(=O)Nc3ccccn3)c(N)c2cc1C(C)O (stereo not given),38.4%
5,COC12C=C/C(=C(/C(=O)OCc3ccncc3)C(=O)CCCCCCCCC3(OC)C=C/C(=C(/C(=O)OCc4ccncc4)C(=O)CCCCCCCC1)O3)O2,-39% (active)
6,O=C(Nc1cc(=O)[nH]c(=O)[nH]1)C(Cl)Cl,98.5%
7,C=C(C)[C@@H]1CC[C@]2(CO)CC[C@]3(C)[C@H](CC[C@@H]4[C@@]5(C)C=C(C#N)C(=O)C(C)(C)[C@@H]5CC[C@]43C)[C@@H]12,8.08% (active)
8,O=C(Nc1cccc(NC(=O)Nc2cc(C(F)(F)F)ccc2Cl)c1)Nc1cc(C(F)(F)F)ccc1Cl,-8.33% (active)
9,O=C(/C=C/c1cc(-c2ccc3c(c2)OCO3)n[nH]1)c1ccc2c(c1)OCO2,77.2%
10,CC(=O)OC1CC2C(C)(C)OC3CC(=O)OCC32C2CCC3(C)C(=CCC3c3ccoc3)C12C (stereo not given),39.1%
11,COC(=O)[C@]12CC[C@@H](C)[C@H](C)[C@@H]1C1=CC(=O)[C@@H]3[C@@]4(C)C[C@@H](O)[C@H](O)[C@@]5(C)COC(=C45)C[C@@]3(C)[C@]1(C)CC2,44.2%
12,O=c1[nH]c(O)c(/C=C2/C=Nc3ccccc32)[nH]1,66.1%
13,Nc1c(C(=O)Nc2cccc3ccccc23)sc2nc3c(cc12)CCCCCC3,30.7%
14,CS(=O)(=O)c1ccc(-n2cc(/C=C/C(=O)c3ccc(NC(=O)CO[N+](=O)[O-])cc3)c(-c3ccc(Cl)cc3)n2)cc1,94.1%
15,Nc1ccc2c(c1)C1(CCC2)NC(=O)NC1=O (stereo not given),97.4%
16,Cc1ccc(C(=O)c2ccc(CC(=O)NN3C(=O)c4ccccc4C3=O)n2C)cc1,93%
17,COc1ccccc1NC(=O)OCC#CCOC(=O)Nc1ccccc1OC,92.6% and 89.9%
18,CCCCCn1c(C)cc(/C=C\c2ccc3cc(C)ccc3[n+]2C)c1C,-82.4% (active)
19,CC(C)c1cccc(C#N)c1,99.4%
20,OC1CCN(CCCOc2c3ccc(Cl)cc3nc3c2oc2ccc(Cl)cc23)CC1,1% (active)

row,Compound,growth
1,Cc1cc(Cl)ccc1Nc1nc(C(F)(F)F)ccc1C(=O)NCC(=O)N/N=C/c1c(Cl)cccc1Cl,105%
2,CC1=CC(=Nc2ccc(N(C)C)cc2)C=C(C)C1=O,15%
3,CC(C)NS(=O)(=O)c1cccc(-c2ccc3c4c(n(CCCN(C)C)c(=O)c3c2)-c2ccccc2C4=O)c1,99.3%
4,CN(C)CCCNc1nc2ccccc2c2c(=O)c3cc(F)ccc3sc12,-6.97% (active)
5,N/C(=N\c1nc2ccccc2s1)NC(=O)Nc1cccc2ccccc12,3.96% (active)
6,O=C(NCCNC(=O)Oc1cccc2ccccc12)Oc1cccc2ccccc12,103%
7,COc1cc2c(cc1-c1c(C)noc1C)ncc1nc(-c3ccccn3)n([C@H](C)COC(F)F)c12,46.5%
8,CC(C)(C)c1cc(Cl)c(O)c(CNCCO)c1,96.1%
9,Brc1cnc2[nH]cc(-c3nnc(-c4ccccc4)o3)c2c1,60.3%
10,COC(=O)C(CC=O)C(=O)C(=O)Nc1cccc(C(F)(F)F)c1 (stereo not given),104%
11,O=C1CC(c2ccc(Cl)cc2)c2ncn(-c3cccc(Cl)c3)c2N1 (stereo not given),41.3%
12,C=C1C(=O)O[C@H]2[C@H]1CC/C(COC(=O)NCCc1ccc(OC)c(OC)c1)=C\CC[C@@]1(C)O[C@@H]21,16.9%
13,C=CC(=O)Nc1cccc(-c2nc(SC)nc(NCCN3CCOCC3)c2C#N)c1,97.8%
14,O=C1/C(=C/c2ccc(OCc3ccccc3)cc2)Oc2cc(OCCN3CCCCC3)ccc21,48.3%
15,COc1ccc(C(=NNS(=O)(=O)c2ccc(C)cc2)c2ccccc2)cc1OC,103%
16,CN1CCN(c2ccc(-c3cc4c(Nc5ccc(F)c(Cl)c5)ncnn4c3)cc2)CC1,7.99% (active)
17,C#CCOc1ccc2ncnc(NCc3cccc(NC(=O)CCl)c3)c2c1,4.87% [8.25 µM] (active)
18,CCCCCCCCCCCCCCCC(=O)O[C@@H]1[C@@H](O)[C@@H](O)C([C@H](NC(=O)[C@@H]2C[C@@H](CCC)CN2C)[C@H](C)Cl)O[C@@H]1SC (stereo not given in full),97.9%
19,COc1ccc(N2CCN(Cc3cc(C(=O)/C=C/c4c[nH]c5ccccc45)ccc3O)CC2)cc1,99.5%
20,COC(=O)c1cc2cc(-c3ccc(OC)cc3)cnc2[nH]1,17.4%
